PubChem BioAssay (NCATS)
Where “and” joins values, the source holds several entries; their conditions need not be identical. Identical values can stand only once. Records with an inconclusive call do not appear. Entries that show only a call come without a potency. Some structures have more than one record in an assay (separate samples or runs), and their calls can disagree. Calls of active or inactive are those of the source. The call rests on the fitted dose curve; in most records, active means well fitted curve in the direction sought with a large enough effect; inconclusive means small, poorly fitted or top-dose-only effect, or another doubt; inactive means no such curve, though single readings can be large; an effect the other way counts as inactive or inconclusive. Numbered stars: 1 amine (or outer) side, 2 acyl side, 3 side chain; on linkers, the order of the positions; unused ones are H or OH. Bridge positions count the residues as written; N and C are the ends. Square brackets hold non-standard residues; d marks the D form. Peptide text beside a SMILES is read from it. I, II: the chains in the order shown. Actinocin(9to1) = Cc1c2oc3c(C)ccc(C(=O)[*:1])c3nc-2c(C(=O)[*:2])c(N)c1=O; NMeV = CN[CH](C(=O)O)C(C)C; Sar = CNCC(=O)O

Key:
[1] = Viability qHTS for spleen associated tyrosine kinase inhibitor (SYKi) naive MV4-11 cells (AID 1963823); settings: MV4-11 AML viability, CellTiter-Glo luminescence, 72 h; series mostly up to 45 µM; further: nearly all actives have a fitted effect of over 40% in size
Procedure, shortened: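 SYKi-naive MV4-11 AML cells, 500 per well, were exposed to library compounds for 72 hr at 37 C, 5% CO2. Viability was then read by CellTiter-Glo luminescence after 10 min at room temperature.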

[2] = Viability qHTS for spleen associated tyrosine kinase inhibitor (SYKi) drug resistant MV4-11 cells (AID 1963824); settings: SYKi-resistant MV4-11 viability, CellTiter-Glo, 72 h; series mostly up to 45 µM; further: nearly all actives have a fitted effect of over 35% in size
Procedure, shortened: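 CellTiter-Glo luminescence, read 10 min after reagent addition, reports viability after a 72 hr compound exposure. Cells are an MV4-11 line made resistant to SYK inhibition, seeded at 500 per well onto compound-containing plates.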

[3] = Quantitative highthroughput screen to assess conditional lethalithy of NOMO1 cells grown in RPMI1640 with untreated serum (RPMI+s) (AID 1963876); settings: NOMO1 AML cells in RPMI+serum, CellTiter-Glo viability, 48 h; series mostly up to 45.8 µM; further: nearly all actives have a fitted effect of over 35% in size
Procedure, shortened: (§1)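 Each medium arm—HPLM with 10% dialyzed FBS, or RPMI1640 with 5 mM glucose and 10% untreated or dialyzed FBS—was screened against an 11-point, 3-fold compound titration for 48 h at 37 °C, with CellTiter-Glo luminescence as endpoint.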

[4] = Quantitative highthroughput screen to assess conditional lethalithy of NOMO1 cells grown in RPMI1640 with dialyzed fetal bovine serum (RPMI+ds) (AID 1963877); settings: NOMO1 in RPMI+dialyzed FBS viability, ATP luminescence, 48 h; series mostly up to 45.8 µM; further: nearly all actives have a fitted effect of over 30% in size
Procedure, shortened: as §1

[5] = Quantitative highthroughput screen to assess conditional lethalithy of NOMO1 cells grown in Human Plasma-Like Medium with dialyzed fetal bovine serum (HPLM+ds) (AID 1963878); settings: NOMO1 AML cells in HPLM+ds, CellTiter-Glo viability, 48 h; series mostly up to 45.8 µM; further: nearly all actives have a fitted effect of over 35% in size
Procedure, shortened: as §1

[6] = Quantitative highthroughput screen to assess conditional lethalithy of P12 Ichikawa cells grown in Human Plasma-Like Medium with dialyzed fetal bovine serum (HPLM+ds) (AID 1963879); settings: ATP luminescence, 48 h; Potency: viability; series mostly up to 45.8 µM; further: nearly all actives have a fitted effect of over 35% in size
Procedure, shortened: as §1

[7] = Quantitative highthroughput screen to assess conditional lethalithy of SEM cells grown in Human Plasma-Like Medium with dialyzed fetal bovine serum (HPLM+ds) (AID 1963882); settings: SEM B-ALL cells in HPLM+ds, CellTiter-Glo viability, 48 h; series mostly up to 45.8 µM; further: nearly all actives have a fitted effect of over 35% in size
Procedure, shortened: as §1

[8] = Quantitative highthroughput screen to assess conditional lethalithy of SEM cells grown in RPMI1640 with unreated serum (RPMI+s) (AID 1963883); settings: SEM B-ALL cells, CellTiter-Glo viability, 48 h; series mostly up to 45.8 µM; further: nearly all actives have a fitted effect of over 35% in size
Procedure, shortened: as §1

[9] = Quantitative highthroughput screen to assess conditional lethalithy of SEM cells grown in RPMI1640 with dialyzed fetal bovine serum (RPMI+ds) (AID 1963884); settings: SEM B-ALL cells, RPMI+dialyzed FBS, CellTiter-Glo viability, 48 h; series mostly up to 45.8 µM; further: nearly all actives have a fitted effect of over 35% in size
Procedure, shortened: as §1

[10] = Cellular viability qHTS for adrenocortical cancer (ACC) cell line SW-13 (AID 1963989); settings: SW-13 ACC cells viability, CellTiter-Glo, 48 h; activity (max response): stronger effect = lower value; further: nearly all actives have a fitted effect of over 65% in size;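 on activity (max response): cells grown in serum-free medium with ITS supplement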
Procedure, shortened: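 IC50 and maximal-response values come from four-parameter logistic fits of titration data. SW-13 cells in serum-free medium received compounds (up to 46 uM final) for 48 h before CellTiter-Glo luminescence.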

[11] = Cellular viability qHTS for adrenocortical cancer (ACC) cell line NCI-H295R (AID 1963990); settings: CellTiter-Glo ATP luminescence, 48 h; series mostly up to 46.1 µM; further: nearly all actives have a fitted effect of over 60% in size
Procedure, shortened: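 Adrenocortical carcinoma cells, suspended at 300 000 cells/mL in serum-free DMEM plus ITS, rested overnight before pin transfer of compound. After two days' incubation, ATP-dependent luminescence was recorded and curve-fitted.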

[12] = Quantitative highthroughput screen to assess conditional lethalithy of P12 Ichikawa cells grown in RPMI1640 with untreated serum (RPMI+s) (AID 1963881); settings: ATP luminescence, 48 h; Potency: viability; series mostly up to 45.8 µM; further: nearly all actives have a fitted effect of over 35% in size
Procedure, shortened: as §1

[13] = Quantitative highthroughput screen to assess conditional lethalithy of P12 Ichikawa cells grown in RPMI1640 with dialyzed fetal bovine serum (RPMI+ds) (AID 1963880); settings: ATP luminescence, 48 h; Potency: P12-Ichikawa viability; series mostly up to 45.8 µM; further: nearly all actives have a fitted effect of over 35% in size
Procedure, shortened: as §1
Potency means the concentration at half of the fitted maximal effect.

Q: What does the source list for O=C(CCCCCCC(=O)Nc1cccnc1)NO?
A: Potency [1]: 3320 nM (active); Potency [2]: 3.72 µM (active); Potency [3]: 20.9 µM (active); Potency [4]: 20.9 µM (active); Potency [5]: 18.7 µM (active); Potency [6]: 7.43 µM (active); Potency [7]: 8.33 µM (active); Potency [8]: 8.33 µM (active); Potency [9]: 6.62 µM (active); Potency [10]: 12.6 µM (active); Potency [11]: 4.47 µM (active)

Q: Which Potency [1] does the source give for Cc1cc(O)c2c(c1)C(=O)c1cccc(O)c1C2=O here?
A: inactive

Q: And the Potency [2]?
A: inactive

Q: What about the Potency [3] of the same compound?
A: inactive

Q: And the Potency [4]?
A: inactive

Q: What about the Potency [5] of the same compound?
A: 20.9 µM (active)

Q: And the Potency [6]?
A: 18.7 µM (active)

Q: What about the Potency [12] of the same compound?
A: inactive

Q: What about the activity (max response) [10] of the same compound?
A: -6.49% (inactive)

Q: What about the Potency [11] of the same compound?
A: inactive

Q: Which results are given for Cc1nc(-c2ccc(OCC(C)C)c(C#N)c2)sc1C(=O)O?
A: Potency [1]: inactive; Potency [2]: inactive; Potency [3]: inactive; Potency [4]: inactive; Potency [5]: inactive; Potency [6]: inactive; Potency [12]: inactive; Potency [7]: inactive; Potency [8]: inactive; Potency [9]: inactive; activity (max response) [10]: 5.55% (inactive) and 8.19% (inactive); Potency [11]: inactive

Q: Which Potency [1] does the source give for N#Cc1cc(NC(=O)Nc2nnc(-c3ccncc3)s2)ccc1-c1cn[nH]c1 here?
A: inactive

Q: And the Potency [2]?
A: inactive

Q: What about the Potency [3] of the same compound?
A: inactive

Q: And the Potency [4]?
A: inactive

Q: What about the Potency [5] of the same compound?
A: inactive

Q: What about the Potency [6] of the same compound?
A: inactive

Q: What about the Potency [13] of the same compound?
A: inactive

Q: What about the Potency [7] of the same compound?
A: inactive

Q: What about the Potency [9] of the same compound?
A: inactive

Q: What about the activity (max response) [10] of the same compound?
A: 13.8% (inactive)

Q: What about the Potency [11] of the same compound?
A: inactive

Q: For NC(=O)c1cccc(-c2cc(Nc3ccc(OC(F)(F)F)cc3)ncn2)c1, which Potency [1] is on record?
A: 10.3 µM (active) and 5.25 µM (active)

Q: What about the Potency [2] of the same compound?
A: 9.2 µM (active) and 5.9 µM (active)

Q: What about the Potency [3] of the same compound?
A: inactive

Q: What about the Potency [4] of the same compound?
A: inactive

Q: What about the Potency [5] of the same compound?
A: inactive

Q: And the Potency [6]?
A: inactive

Q: And the Potency [12]?
A: inactive

Q: What about the Potency [10] of the same compound?
A: 15.8 µM (active)

Q: Which results are given for CCCc1nc2c(C)cc(-c3nc4ccccc4n3C)cc2n1Cc1ccc(-c2ccccc2C(=O)O)cc1?
A: Potency [1]: 750 nM (active) and inactive; Potency [2]: inactive; Potency [3]: inactive; Potency [4]: inactive; Potency [5]: inactive; Potency [6]: inactive; Potency [13]: inactive; Potency [7]: inactive; Potency [8]: inactive; Potency [9]: inactive; activity (max response) [10]: 3.79% (inactive) and 0.0088% (inactive); Potency [11]: inactive

Q: With CCc1ccc(OCc2ccccc2C(=O)Nc2ccc3nc(C)cc(N)c3c2)cc1 as the compound, how does the Potency [1] read?
A: 1660 nM (active)

Q: And the Potency [2]?
A: 2.09 µM (active)

Q: And the Potency [3]?
A: 9.35 µM (active)

Q: What about the Potency [4] of the same compound?
A: 8.33 µM (active)

Q: And the Potency [5]?
A: 3.32 µM (active)

Q: And the Potency [6]?
A: 9.35 µM (active)

Q: And the Potency [12]?
A: 13.2 µM (active)

Q: What about the Potency [7] of the same compound?
A: 3.72 µM (active)

Q: And the Potency [9]?
A: 10.5 µM (active)

Q: What about the Potency [10] of the same compound?
A: 5.01 µM (active)

Q: What does the source list for O=C1c2ccccc2-[n+]2ccc3c([nH]c4ccccc43)c21?
A: Potency [1]: 820 nM (active); Potency [2]: 0.651 µM (active); Potency [3]: 6.62 µM (active); Potency [4]: 5.9 µM (active); Potency [5]: 5.26 µM (active); Potency [6]: 8.33 µM (active); Potency [13]: 9.35 µM (active); Potency [7]: 2.64 µM (active); Potency [8]: 3.32 µM (active); Potency [9]: 3.32 µM (active); Potency [10]: 2.82 µM (active); Potency [11]: 2.82 µM (active)

Q: Which results are given for COc1ccc(-c2ccc3ncc4c(c3c2)n(-c2ccc(N3CCNCC3)c(C(F)(F)F)c2)c(=O)n4C)cn1?
A: Potency [1]: 26.3 nM (active); Potency [2]: 13 nM (active) and 16.4 nM (active) and 29.5 nM (active); Potency [3]: 0.526 µM (active); Potency [4]: 0.469 µM (active); Potency [5]: 0.148 µM (active); Potency [6]: 1.05 µM (active); Potency [13]: 0.187 µM (active); Potency [7]: 0.0743 µM (active); Potency [8]: 0.0209 µM (active); Potency [10]: 0.316 µM (active); Potency [11]: 0.126 µM (active)

Q: Which Potency [1] does the source give for Cc1c2oc3c(C)ccc(C(=O)NC4C(=O)NC(C(C)C)C(=O)N5CCCC5C(=O)N(C)CC(=O)N(C)C(C(C)C)C(=O)OC4C)c3nc-2c(C(=O)NC2C(=O)NC(C(C)C)C(=O)N3CCCC3C(=O)N(C)CC(=O)N(C)C(C(C)C)C(=O)OC2C)c(N)c1=O (configuration not stated) (I: TVP[Sar][NMeV] / II: TVP[Sar][NMeV]; ester I:1-I:C, II:1-II:C; linker I:N-II:N via Actinocin(9to1); configuration not given here) here?
A: 1.4 nM (active)

Q: And the Potency [2]?
A: 0.001 µM (active)

Q: What about the Potency [3] of the same compound?
A: inactive

Q: What about the Potency [4] of the same compound?
A: inactive

Q: And the Potency [5]?
A: inactive

Q: What about the Potency [6] of the same compound?
A: inactive

Q: What about the Potency [13] of the same compound?
A: inactive

Q: What about the Potency [7] of the same compound?
A: inactive

Q: And the Potency [8]?
A: inactive

Q: And the Potency [9]?
A: inactive

Q: And the Potency [10]?
A: 0.009 µM (active)

Q: What about the Potency [11] of the same compound?
A: 0.802 µM (active)

Q: For CCN1C[C@H](C)n2c(c(O)c3c(=O)n(Cc4ccc(F)c(Cl)c4)nc(C(=O)NC)c32)C1=O, which Potency [1] is on record?
A: inactive

Q: And the Potency [2]?
A: inactive

Q: What about the Potency [3] of the same compound?
A: 23.5 µM (active)

Q: And the Potency [4]?
A: 16.6 µM (active)

Q: And the Potency [5]?
A: 16.6 µM (active)

Q: What about the Potency [6] of the same compound?
A: inactive

Q: And the Potency [13]?
A: inactive

Q: And the Potency [7]?
A: inactive

Q: What about the Potency [9] of the same compound?
A: inactive

Q: What does the source list for COC(=O)[C@H](CCCN=C(N)N)NS(=O)(=O)c1ccc(C)cc1?
A: Potency [1]: inactive; Potency [2]: inactive; Potency [3]: inactive; Potency [4]: inactive; Potency [5]: 6.62 µM (active); Potency [6]: inactive; Potency [12]: inactive; activity (max response) [10]: 6.08% (inactive); Potency [11]: inactive

Q: Which results are given for CCCCCCCCCCCCCCCCCCCCCCO?
A: Potency [1]: inactive; Potency [2]: inactive; Potency [3]: inactive; Potency [4]: inactive; Potency [5]: inactive; Potency [6]: inactive; Potency [13]: inactive; Potency [7]: inactive; Potency [8]: inactive; activity (max response) [10]: -13.9% (inactive); Potency [11]: inactive
